# Compound activity: PubChem BioAssay, Broad Institute
# The entries come from a sample that favours hits as a whole.
# miR122 inh = miR-122 suppressors via Renilla sensor increase, primary screen, cell-based, Huh7 psiCHECK-miR122, Renilla luciferase, single point; 48 h; 340,000 tested, 0.14% active; activation, % at 12.5 µM;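 active means mean activation of 30% or more, with every replicate also reaching 30%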;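 further: 0% = median of neutral control wells and 100% = median of positive control wells; higher luciferase signal means stronger suppression of miR-122 activity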
# Starred values were filed as active, the others as inactive.
SMILES,miR122 inh
CCCNC(=O)Nc1ccc2c(c1)C(=O)N(C)[C@@H]1CC[C@H](CC(=O)NCC3CCCCC3)O[C@H]1CO2,33*
C[C@H]1CN([C@@H](C)CO)S(=O)(=O)c2ccc(C#CCN(C)C)cc2O[C@@H]1CN(C)C(=O)CN(C)C,4
Cc1cc(C)c2c(c1)/C(=C/C(=O)c1ccc(Br)s1)C(=O)N2,43*
COc1cccc(CN(C(=O)Cc2c[nH]c3ccccc23)C(C(=O)NC2CCCCC2)c2cccs2)c1 (centres undefined),-240
C[C@@H]1CN([C@@H](C)CO)C(=O)c2cccc(NC(=O)Nc3ccc(F)cc3)c2O[C@H]1CN(C)Cc1ccc(C(F)(F)F)cc1,-91
COc1cccc(-c2cnc3c(c2)C(=O)N([C@@H](C)CO)C[C@@H](C)[C@@H](CN(C)C(=O)CC2CC2)O3)c1,1
CCCC(=O)Nc1ccc2c(c1)OC[C@H](C)N(C)C[C@H](C)[C@H](OC)CN(C)C2=O,-2
COc1cccc(N2CCN(C(=S)Nc3cccc(C)c3)CC2)c1,-121
C[C@@H]1CN([C@H](C)CO)C(=O)c2cc(/C=C/c3ccccc3)cnc2O[C@@H]1CN(C)Cc1cccc(C(=O)O)c1,7
C[C@H]1CN([C@@H](C)CO)C(=O)c2cc(-c3cccc(C(=O)N(C)C)c3)cnc2O[C@@H]1CN(C)C(=O)Cc1ccccn1,-3
CCN(CC)CCNc1nc(-c2ccccc2)nnc1C(F)(F)F,44*
COCC(=O)N(C)C[C@H]1Oc2cc(-c3ccc(C#N)cc3)ccc2S(=O)(=O)N([C@H](C)CO)C[C@H]1C,59*
C[C@@H]1CN([C@@H](C)CO)S(=O)(=O)c2ccc(-c3ccccc3)cc2O[C@H]1CN(C)Cc1cncnc1,-1
COc1cccc(C#Cc2ccc3c(c2)O[C@H](CN(C)C(=O)CN2CCOCC2)[C@@H](C)CN([C@@H](C)CO)S3(=O)=O)c1,-18
N=c1c2c(-c3ccccc3)c(-c3ccccc3)n(Cc3ccccc3)c2ncn1CCO,40*
COCC#Cc1cnc2c(c1)C(=O)N([C@H](C)CO)C[C@@H](C)[C@@H](CN(C)Cc1ccccc1)O2,-3
CNC[C@H]1Oc2cc(-c3ccccc3OC)ccc2S(=O)(=O)N([C@@H](C)CO)C[C@@H]1C,-1
Cc1ccc(S(=O)(=O)N(C)C[C@@H]2Oc3cc(-c4cccc(F)c4)ccc3S(=O)(=O)N([C@H](C)CO)C[C@@H]2C)cc1,3
COCC#Cc1ccc2c(c1)O[C@H](CN(C)Cc1cncnc1)[C@H](C)CN([C@H](C)CO)S2(=O)=O,-14
CO[C@@H]1CN(C)C(=O)c2cc(NS(=O)(=O)c3ccccc3)ccc2OC[C@@H](C)N(C)C[C@H]1C,-1
C[C@@H]1CN([C@@H](C)CO)C(=O)c2cc(-c3cccc(C(=O)N(C)C)c3)cnc2O[C@@H]1CN(C)C(=O)Cc1ccccn1,0
C[C@@H]1CN([C@@H](C)CO)C(=O)c2cc(C#CC3(O)CCCC3)cnc2O[C@H]1CN(C)C(=O)Cc1ccccc1,-4
CCCN(C)C[C@@H]1Oc2cc(C#CCN(C)C)ccc2S(=O)(=O)N([C@H](C)CO)C[C@@H]1C,-5
C[C@H](CO)N1C[C@H](C)[C@@H](CN(C)Cc2ccccn2)Oc2cc(-c3cccc(C#N)c3)ccc2S1(=O)=O,-39
CC(C)CC#Cc1ccc2c(c1)O[C@@H](CN(C)C(=O)NC1CCCC1)[C@@H](C)CN([C@H](C)CO)S2(=O)=O,-7
SMILES,miR122 inh
O=C(Nc1nc(-c2cc3ccccc3o2)cs1)c1ccc(S(=O)(=O)N2CCCC2)cc1,52*
C[C@H](CO)N1C[C@H](C)[C@H](CN(C)S(C)(=O)=O)Oc2cc(C#Cc3ccc(F)cc3)ccc2S1(=O)=O,5
COc1ccc(-c2cnc3c(c2)C(=O)N([C@H](C)CO)C[C@H](C)[C@@H](CN(C)Cc2ccccn2)O3)cc1,-3
C[C@H](CO)N1C[C@H](C)[C@H](CN(C)C(=O)Nc2ccccc2)Oc2ncc(C#Cc3ccc(F)cc3)cc2C1=O,-8
C[C@@H]1CN([C@@H](C)CO)C(=O)c2cc(C#Cc3ccccn3)cnc2O[C@@H]1CN(C)CC1CCOCC1,2
CCCCCCCCCCCCCCCC[n+]1ccccc1,49*
Nc1ccc(Oc2ccc(Br)cc2)cc1,35*
O=C(C[C@@H]1C[C@H]2c3cc(NS(=O)(=O)c4ccc(F)cc4)ccc3O[C@H]2[C@H](CO)O1)NCc1ccc(-c2ccccc2)cc1,-111
C[C@@H]1CN([C@@H](C)CO)C(=O)c2cc(-c3ccc(F)cc3)cnc2O[C@H]1CN(C)Cc1cccnc1,2
C[C@@H]1CN([C@H](C)CO)S(=O)(=O)c2ccc(-c3ccccc3)cc2O[C@H]1CN(C)C(=O)CC1CC1,-1
CC(C)CC#Cc1ccc2c(c1)O[C@H](CN(C)C(=O)c1ccccc1)[C@H](C)CN([C@H](C)CO)S2(=O)=O,42*
CC(C)C#Cc1ccc2c(c1)O[C@@H](CN(C)C(=O)CC1CC1)[C@H](C)CN([C@@H](C)CO)S2(=O)=O,0
O=C(Nc1ccc(N2CCOCC2)c(S(=O)(=O)Nc2cc(Cl)ccc2Cl)c1)c1cccnc1,-325
C/C=C/c1cnc2c(c1)C(=O)N([C@H](C)CO)C[C@H](C)[C@@H](CN(C)S(=O)(=O)c1cccs1)O2,-1
Cc1nn(C)cc1NC(=O)C[C@H]1CC[C@@H]2[C@H](COc3ccc(NC(=O)Nc4cccc(Cl)c4)cc3C(=O)N2C)O1,69*
C[C@H]1CN([C@@H](C)CO)S(=O)(=O)c2ccc(-c3ccc(C#N)cc3)cc2O[C@@H]1CN(C)C(=O)Nc1cc(F)ccc1F,-19
C[C@@H]1CN([C@H](C)CO)C(=O)c2cc(C3=CCCCC3)cnc2O[C@@H]1CN(C)C(=O)Cc1ccccc1,0
C[C@H](CO)N1C[C@H](C)[C@H](CN(C)S(C)(=O)=O)Oc2ncc(-c3cccnc3)cc2C1=O,-7
CO[C@@H]1CN(C)C(=O)c2cc(NC(=O)C3CCOCC3)ccc2OC[C@@H](C)N(C)C[C@@H]1C,-2
C[C@@H]1CN([C@H](C)CO)S(=O)(=O)c2ccc(C#Cc3ccncc3)cc2O[C@@H]1CN(C)C(=O)C1CCCCC1,19
C[C@H]1CN([C@@H](C)CO)C(=O)c2cc(C#Cc3cccc(F)c3)cnc2O[C@@H]1CN(C)C(=O)C1CC1,0
C[C@@H]1CN([C@H](C)CO)S(=O)(=O)c2ccc(C#C[C@@H](C)O)cc2O[C@@H]1CN(C)C(=O)c1ccncc1,8
CCC(=O)N(C)C[C@@H]1Oc2cc(C#Cc3cccnc3)ccc2S(=O)(=O)N([C@@H](C)CO)C[C@H]1C,-8
CC(C)CC#Cc1ccc2c(c1)O[C@H](CN(C)C(=O)C1CCOCC1)[C@@H](C)CN([C@@H](C)CO)S2(=O)=O,19
C[C@H]1CN([C@@H](C)CO)S(=O)(=O)c2ccc(C#Cc3ccccc3)cc2O[C@H]1CN(C)C(=O)Nc1ccc2c(c1)OCO2,-3
SMILES,miR122 inh
COCC(=O)N(C)C[C@H]1Oc2ncc(/C=C/c3ccccc3)cc2C(=O)N([C@H](C)CO)C[C@@H]1C,4
C/C=C/c1ccc2c(c1)O[C@H](CN(C)C(=O)c1cccnc1)[C@@H](C)CN([C@H](C)CO)S2(=O)=O,-5
CC(C)CC#Cc1cnc2c(c1)C(=O)N([C@@H](C)CO)C[C@H](C)[C@@H](CN(C)CC1CCOCC1)O2,2
C[C@@H]1CN([C@H](C)CO)C(=O)c2cc(Br)cnc2O[C@@H]1CN(C)C(=O)c1cccnc1,6
C[C@H](CO)N1C[C@H](C)[C@H](CN(C)Cc2ccccc2C(=O)O)Oc2ncc(C3=CCCCC3)cc2C1=O,0
C[C@H]1CN([C@@H](C)CO)C(=O)c2cc(-c3cccc(F)c3)cnc2O[C@H]1CN(C)C(=O)c1cccc(F)c1,-5
C[C@H]1CN([C@@H](C)CO)C(=O)c2cc(Br)cnc2O[C@H]1CN(C)Cc1ccc2c(c1)OCO2,12
